Experimental data from the supplement of paper PMC10646978.
± gives the standard deviation.

Experiments:
Details in all cases: modulator concentration 10 µM
[1] = tested on: RAW-Dual (murine macrophage reporter line); experiment: NF-kB reporter (SEAP) activity fold change vs agonist alone; higher = enhanced NF-kB activity
Summary of the method: (§1)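 Compound reached 10 μM final in each well by pin transfer, onto RAW-Dual murine macrophage reporter cells seeded at 50 000 per well in 384-well plates. After 1 hour at 37 °C, the cells were stimulated overnight with a PRR agonist. SEAP in the supernatant was read with QUANTI-Blue at 620 nm absorbance for NF-κB, and Lucia luciferase was read with QUANTI-Luc luminescence for IRF. Each signal was turned into fold change against the mean agonist-only control on the same plate, and two replicate plates were averaged with propagated errors.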

[2] = tested on: RAW-Dual (murine macrophage reporter line); experiment: IRF reporter (Lucia luciferase) activity fold change vs agonist alone; higher = enhanced IRF activity
Summary of the method: as §1

[3] = tested on: RAW-Dual (murine macrophage reporter line); experiment: viability score (confluency relative to resting cells, overnight) (fraction); higher = more viable, active = viable (0.7 or more)
Summary of the method: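 Overnight exposure to 10 μM final compound was carried out on RAW-Dual macrophages in 384-well plates. IncuCyte software generated two confluency masks over all wells imaged with IncuCyte. The viability score gives confluency in relation to resting cells. A compound met the cutoff if each mask exceeded 70% of resting cells.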

[4] = agonist: CpG ODN 1826 0.5 ug/mL

Structure (SMILES)	NF-kB reporter [1, 4]	NF-kB reporter ([1]; agonist: LPS 0.1 ug/mL)	NF-kB reporter ([1]; agonist: MPLA […])	IRF reporter ([2]; agonist: 3'3'-cGAMP 10 ug/mL)	IRF reporter ([2]; agonist: LPS 0.1 ug/mL)	IRF reporter ([2]; agonist: MPLA […])	viability score [3]
CN(C)CCN(Cc1ccccc1)Cc1cc(Cl)cc(Cl)c1O	0.799 ± 0.063	0.918 ± 0.081	0.996 ± 0.086	0.947 ± 0.058	1.29 ± 0.074	1.32 ± 0.12	1.01 (active)
CCN(CC)c1nc(Nc2ccc([N+](=O)[O-])cc2)nc(N(CC)CC)n1	0.635 ± 0.04	1.07 ± 0.069	0.953 ± 0.058	0.972 ± 0.044	1.16 ± 0.12	1.01 ± 0.12	0.998 (active)
N#CC[C@H](C1CCCC1)n1cc(-c2ncnc3[nH]ccc23)cn1	1.4 ± 0.11	0.341 ± 0.017	0.734 ± 0.074	0.269 ± 0.012	0.719 ± 0.063	0.764 ± 0.074	0.979 (active)
COc1ccc(C(C)(C#N)CC#N)cc1 (configuration not stated)	1.11 ± 0.089	0.941 ± 0.1	1.04 ± 0.1	1.06 ± 0.035	1.29 ± 0.19	1.47 ± 0.31	1.03 (active)
CN1CCN(CCCN2c3ccccc3Sc3ccc(Cl)cc32)CC1.O=C(O)/C=C\C(=O)O.O=C(O)/C=C\C(=O)O	1.01 ± 0.049	1.14 ± 0.098	2.15 ± 0.15	0.14 ± 0.012	0.479 ± 0.12	0.435 ± 0.13	0.86 (active)
Brc1ccc2ncnc(NCc3ccco3)c2c1	0.856 ± 0.14	1.98 ± 0.16	2.54 ± 0.3	0.373 ± 0.021	0.647 ± 0.12	0.7 ± 0.12	0.996 (active)
CCCC(CCC)C(=O)O	1.05 ± 0.099	1.01 ± 0.16	0.99 ± 0.045	0.957 ± 0.079	0.965 ± 0.032	0.897 ± 0.094	0.992 (active)
Nc1ncn([C@@H]2O[C@H](CO)[C@@H](O)[C@H]2O)c(=O)n1	1.55 ± 0.066	0.569 ± 0.045	1.99 ± 0.16	0.549 ± 0.035	0.433 ± 0.049	0.502 ± 0.1	0.745 (active)
Oc1ccc2ccccc2c1SSc1c(O)ccc2ccccc12	0.639 ± 0.15	0.993 ± 0.14	1.18 ± 0.15	0.09 ± 0.0053	0.919 ± 0.1	0.908 ± 0.096	0.963 (active)
Cl.Cn1cc(C(=O)[C@@H]2CCc3nc[nH]c3C2)c2ccccc21	0.806 ± 0.078	0.83 ± 0.11	0.878 ± 0.027	0.906 ± 0.056	0.973 ± 0.11	1.01 ± 0.078	0.997 (active)
CCCCOc1ccc(OCCCN2CCOCC2)cc1.Cl	1.2 ± 0.09	1.27 ± 0.16	1.25 ± 0.1	0.643 ± 0.054	0.852 ± 0.051	0.836 ± 0.071	0.981 (active)
COc1ccc(C2Sc3ccccc3N(CCN(C)C)C(=O)C2OC(C)=O)cc1.Cl (configuration not stated)	1.01 ± 0.29	1 ± 0.05	1.08 ± 0.092	0.966 ± 0.033	1.15 ± 0.15	1.2 ± 0.12	0.992 (active)
CC[C@@]1(O)C(=O)OCc2c1cc1n(c2=O)Cc2cc3c(CN(C)C)c(O)ccc3nc2-1.Cl	2.27 ± 0.11	1.41 ± 0.12	2.16 ± 0.11	2.12 ± 0.15	2.89 ± 0.17	3.26 ± 0.26	0.725 (active)
OCCN1CCN(CC/C=C2/c3ccccc3Sc3ccc(Cl)cc32)CC1 [Prestw-998]	0.395 ± 0.067	0.914 ± 0.093	1.36 ± 0.26	0.303 ± 0.008	1.85 ± 0.3	2.43 ± 0.28	0.624 (inactive)
NC(=O)c1cc2ccccc2oc1=NCc1ccccc1	0.907 ± 0.09	1.06 ± 0.067	0.91 ± 0.1	0.946 ± 0.023	1.16 ± 0.16	1.07 ± 0.22	1.01 (active)
O=C(CCCN1CCC(O)(c2ccc(Br)cc2)CC1)c1ccc(F)cc1 [Prestw-509]	0.892 ± 0.15	1.12 ± 0.14	1.04 ± 0.13	0.925 ± 0.024	1.01 ± 0.16	1.16 ± 0.13	0.998 (active)
Cc1cccc(NC(=O)CSc2nc(N3CCCCC3)nc3ccccc23)c1	0.963 ± 0.088	1.11 ± 0.092	0.98 ± 0.13	0.955 ± 0.055	1.22 ± 0.13	1.43 ± 0.26	0.993 (active)
O=C(c1csc(-c2ccccc2)n1)N1CCCN(C2CCC2)CC1	0.763 ± 0.041	1.17 ± 0.094	0.937 ± 0.063	0.927 ± 0.081	1.19 ± 0.13	1.24 ± 0.12	1.01 (active)
CCN(C=Nc1sc2c(c1C#N)CC(C)(C)NC2(C)C)CC	0.759 ± 0.059	0.93 ± 0.054	0.901 ± 0.093	0.969 ± 0.044	1.24 ± 0.071	1.29 ± 0.22	0.992 (active)
CCc1sc2sncc2c1Br	0.199 ± 0.022	0.817 ± 0.06	1.17 ± 0.11	0.315 ± 0.014	0.713 ± 0.14	0.549 ± 0.076	0.895 (active)
CN1CCN(CC(O)Cn2c3ccccc3c3ccccc32)CC1.O=C(O)C(=O)O (configuration not stated)	0.964 ± 0.074	0.946 ± 0.1	0.983 ± 0.093	0.609 ± 0.02	1.39 ± 0.19	1.45 ± 0.23	1.01 (active)
Cc1cc(N2CCCC2)nc(Nc2ccc(NC(=O)CC(C)C)cc2)n1	0.131 ± 0.01	1.18 ± 0.087	1.31 ± 0.13	0.947 ± 0.04	1.3 ± 0.14	1.49 ± 0.2	0.939 (active)
C(#Cc1ccc(C=Nc2nccs2)cc1)c1ccccc1	0.714 ± 0.18	0.935 ± 0.17	0.892 ± 0.1	0.176 ± 0.029	1.09 ± 0.16	1.15 ± 0.17	0.997 (active)
Cc1cc(Nc2cc(N3CCN(C)CC3)nc(Sc3ccc(NC(=O)C4CC4)cc3)n2)n[nH]1	0.0769 ± 0.0068	0.142 ± 0.0072	0.23 ± 0.021	0.136 ± 0.011	0.537 ± 0.041	0.451 ± 0.06	0.91 (active)
CN(C)C1C(O)=C(C(N)=O)C(=O)C2(O)C(O)=C3C(=O)c4c(O)cccc4C(C)(O)C3CC12.Cl (configuration not stated)	1.11 ± 0.097	1 ± 0.053	1.01 ± 0.021	0.844 ± 0.056	0.937 ± 0.1	0.921 ± 0.072	1 (active)
COc1ccccc1N1C(=O)C(=Cc2ccc3c(c2)OCO3)SC1=S	0.99 ± 0.16	1.05 ± 0.17	0.945 ± 0.14	0.951 ± 0.046	1.2 ± 0.24	1.22 ± 0.36	0.999 (active)
